# Measurements: the supplement of paper PMC11732987, “Enantioselective OTUD7B fragment discovery through chemoproteomics screening and high-throughput optimisation” (Communications Chemistry, 2025)
# A number with no mark means an inactive call.
# How the values were obtained:
# Experiment in all cases: log2 ratio of Biotin-Ahx-Ub-VS probe labelling (fragment/DMSO); higher = less target engagement (more negative = stronger competition), active = hit call of the paper (q ≤ 0.05, log2 ratio ≤ -1)
# Conditions in all cases: compound concentration: 200 uM; treatment time: 3 h
# USP19 = molecular target: T1, USP19 (UniProt O94966)
# T1 sequence (whole entry): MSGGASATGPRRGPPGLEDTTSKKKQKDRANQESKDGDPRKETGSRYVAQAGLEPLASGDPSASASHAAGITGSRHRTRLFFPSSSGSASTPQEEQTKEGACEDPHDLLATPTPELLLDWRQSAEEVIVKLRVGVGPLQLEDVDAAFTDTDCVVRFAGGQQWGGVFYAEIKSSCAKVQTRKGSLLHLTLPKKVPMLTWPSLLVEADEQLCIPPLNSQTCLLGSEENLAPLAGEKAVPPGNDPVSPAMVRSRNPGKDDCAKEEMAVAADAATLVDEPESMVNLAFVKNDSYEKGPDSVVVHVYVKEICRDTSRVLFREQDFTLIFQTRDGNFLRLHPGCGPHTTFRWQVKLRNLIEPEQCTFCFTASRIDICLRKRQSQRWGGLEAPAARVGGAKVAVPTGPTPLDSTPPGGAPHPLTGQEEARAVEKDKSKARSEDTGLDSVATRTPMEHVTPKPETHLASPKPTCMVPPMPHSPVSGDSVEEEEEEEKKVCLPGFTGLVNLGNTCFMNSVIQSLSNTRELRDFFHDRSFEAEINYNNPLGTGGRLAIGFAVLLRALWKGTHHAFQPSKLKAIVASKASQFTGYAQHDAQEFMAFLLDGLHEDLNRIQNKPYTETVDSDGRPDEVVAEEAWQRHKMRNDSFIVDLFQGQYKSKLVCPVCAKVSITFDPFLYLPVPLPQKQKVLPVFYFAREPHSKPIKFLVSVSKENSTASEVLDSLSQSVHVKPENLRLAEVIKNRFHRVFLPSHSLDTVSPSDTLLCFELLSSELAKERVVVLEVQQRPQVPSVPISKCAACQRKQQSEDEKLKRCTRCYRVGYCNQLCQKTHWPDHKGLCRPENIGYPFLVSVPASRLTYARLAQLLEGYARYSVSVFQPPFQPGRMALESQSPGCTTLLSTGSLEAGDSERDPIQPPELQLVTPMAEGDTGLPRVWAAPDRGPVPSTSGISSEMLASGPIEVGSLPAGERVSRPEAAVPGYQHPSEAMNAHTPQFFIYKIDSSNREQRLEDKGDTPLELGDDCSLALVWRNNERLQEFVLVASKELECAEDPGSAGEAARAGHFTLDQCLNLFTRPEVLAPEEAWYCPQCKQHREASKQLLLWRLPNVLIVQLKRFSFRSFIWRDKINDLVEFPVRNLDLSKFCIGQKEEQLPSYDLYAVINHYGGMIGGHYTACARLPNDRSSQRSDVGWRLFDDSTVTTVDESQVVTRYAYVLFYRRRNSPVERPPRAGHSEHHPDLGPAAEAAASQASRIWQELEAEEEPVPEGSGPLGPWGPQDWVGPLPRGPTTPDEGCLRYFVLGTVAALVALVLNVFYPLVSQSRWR
# How it was run: (§1)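 Each value is an average log2 ratio of fragment to vehicle, tested by unpaired t-test. The underlying Spectronaut label-free quantities were global-median-normalised, and only proteins with ≥2 unique peptides were included. Triplicate HEK293T lysate samples (495 µg) were exposed to fragment at 200 µM or vehicle for 3 h, then to Biotin-Ahx-Ub-VS at 0.5 µM final for 1 h, before NeutrAvidin enrichment of labelled DUBs, LysC and trypsin digestion, and diaPASEF LC-MS/MS.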
# USP22 = molecular target: T2, USP22 (UniProt Q9UPT9)
# T2 sequence (whole entry): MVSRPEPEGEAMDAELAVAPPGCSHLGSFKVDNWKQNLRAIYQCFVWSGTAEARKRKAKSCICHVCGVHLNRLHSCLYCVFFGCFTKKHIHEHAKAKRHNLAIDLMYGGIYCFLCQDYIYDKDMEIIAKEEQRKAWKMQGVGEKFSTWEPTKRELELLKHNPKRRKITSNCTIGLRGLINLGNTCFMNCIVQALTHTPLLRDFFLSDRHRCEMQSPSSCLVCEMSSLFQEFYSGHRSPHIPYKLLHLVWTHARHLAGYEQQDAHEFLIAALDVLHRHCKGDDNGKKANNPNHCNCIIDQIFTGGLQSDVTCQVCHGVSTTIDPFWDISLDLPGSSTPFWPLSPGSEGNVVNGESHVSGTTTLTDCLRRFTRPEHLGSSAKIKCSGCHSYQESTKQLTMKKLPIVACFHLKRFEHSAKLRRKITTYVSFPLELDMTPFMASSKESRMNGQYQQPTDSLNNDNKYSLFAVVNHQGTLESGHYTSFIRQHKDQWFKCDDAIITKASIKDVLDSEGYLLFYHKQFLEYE
# How it was run: as §1
# USP24 = USP24 (UniProt Q9UPU5)
# How it was run: as §1
# USP25 = molecular target: T3, USP25 (UniProt Q9UHP3)
# T3 sequence (whole entry): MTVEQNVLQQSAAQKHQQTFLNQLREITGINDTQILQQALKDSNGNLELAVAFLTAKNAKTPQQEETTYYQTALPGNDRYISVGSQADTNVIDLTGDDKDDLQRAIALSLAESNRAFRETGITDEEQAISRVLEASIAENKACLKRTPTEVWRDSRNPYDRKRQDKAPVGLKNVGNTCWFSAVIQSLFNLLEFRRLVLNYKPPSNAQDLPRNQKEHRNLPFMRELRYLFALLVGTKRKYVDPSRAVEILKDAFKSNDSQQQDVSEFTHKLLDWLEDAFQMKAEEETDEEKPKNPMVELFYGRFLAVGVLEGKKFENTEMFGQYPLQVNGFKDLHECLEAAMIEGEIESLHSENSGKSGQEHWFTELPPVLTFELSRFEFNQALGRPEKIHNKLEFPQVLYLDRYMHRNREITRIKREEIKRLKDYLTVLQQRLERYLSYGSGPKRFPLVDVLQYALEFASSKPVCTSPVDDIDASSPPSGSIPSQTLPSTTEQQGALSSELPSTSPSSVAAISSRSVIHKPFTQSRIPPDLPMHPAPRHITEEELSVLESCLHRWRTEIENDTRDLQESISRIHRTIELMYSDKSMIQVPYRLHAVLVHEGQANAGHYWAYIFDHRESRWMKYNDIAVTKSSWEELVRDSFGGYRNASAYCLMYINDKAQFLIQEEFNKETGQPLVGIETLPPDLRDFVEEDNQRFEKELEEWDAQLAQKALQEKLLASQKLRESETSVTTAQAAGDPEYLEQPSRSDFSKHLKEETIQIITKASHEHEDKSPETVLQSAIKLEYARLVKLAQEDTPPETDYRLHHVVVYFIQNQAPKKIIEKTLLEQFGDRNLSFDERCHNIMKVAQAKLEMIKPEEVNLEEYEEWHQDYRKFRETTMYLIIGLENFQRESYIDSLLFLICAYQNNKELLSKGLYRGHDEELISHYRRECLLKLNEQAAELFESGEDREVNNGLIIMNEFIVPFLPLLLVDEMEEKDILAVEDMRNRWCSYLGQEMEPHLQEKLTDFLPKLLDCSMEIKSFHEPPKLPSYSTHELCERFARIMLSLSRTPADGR
# How it was run: as §1
# USP28 = molecular target: T4, USP28 (UniProt Q96RU2)
# T4 sequence (whole entry): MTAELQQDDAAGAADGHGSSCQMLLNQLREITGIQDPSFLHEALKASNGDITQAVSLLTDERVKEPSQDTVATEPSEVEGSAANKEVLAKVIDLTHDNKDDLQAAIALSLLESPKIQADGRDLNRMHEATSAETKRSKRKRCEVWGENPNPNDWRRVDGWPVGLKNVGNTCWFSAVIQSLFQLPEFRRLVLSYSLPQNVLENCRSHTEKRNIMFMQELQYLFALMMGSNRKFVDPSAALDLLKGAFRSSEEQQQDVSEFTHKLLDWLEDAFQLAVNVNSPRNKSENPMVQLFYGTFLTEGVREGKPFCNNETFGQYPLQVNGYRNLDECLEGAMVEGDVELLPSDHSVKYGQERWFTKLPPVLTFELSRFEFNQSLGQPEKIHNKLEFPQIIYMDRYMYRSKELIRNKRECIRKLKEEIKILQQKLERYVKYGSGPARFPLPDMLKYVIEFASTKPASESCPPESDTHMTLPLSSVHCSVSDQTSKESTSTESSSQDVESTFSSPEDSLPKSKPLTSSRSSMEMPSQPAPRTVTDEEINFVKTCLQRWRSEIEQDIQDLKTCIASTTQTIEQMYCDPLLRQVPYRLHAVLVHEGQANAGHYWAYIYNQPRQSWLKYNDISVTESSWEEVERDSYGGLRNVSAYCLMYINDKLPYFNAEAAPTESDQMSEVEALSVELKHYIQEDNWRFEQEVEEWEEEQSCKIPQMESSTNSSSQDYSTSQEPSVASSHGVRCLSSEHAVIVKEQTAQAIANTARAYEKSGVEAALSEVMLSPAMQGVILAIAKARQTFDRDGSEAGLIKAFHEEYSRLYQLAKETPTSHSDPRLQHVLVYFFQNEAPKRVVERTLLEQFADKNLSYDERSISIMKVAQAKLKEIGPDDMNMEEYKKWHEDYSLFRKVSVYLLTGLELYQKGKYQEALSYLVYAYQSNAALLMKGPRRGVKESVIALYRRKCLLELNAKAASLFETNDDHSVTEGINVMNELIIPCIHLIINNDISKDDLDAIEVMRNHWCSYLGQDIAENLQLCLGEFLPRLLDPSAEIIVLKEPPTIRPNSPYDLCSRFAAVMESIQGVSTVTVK
# How it was run: as §1
# Sequence of USP24 (Q9UPU5 whole entry): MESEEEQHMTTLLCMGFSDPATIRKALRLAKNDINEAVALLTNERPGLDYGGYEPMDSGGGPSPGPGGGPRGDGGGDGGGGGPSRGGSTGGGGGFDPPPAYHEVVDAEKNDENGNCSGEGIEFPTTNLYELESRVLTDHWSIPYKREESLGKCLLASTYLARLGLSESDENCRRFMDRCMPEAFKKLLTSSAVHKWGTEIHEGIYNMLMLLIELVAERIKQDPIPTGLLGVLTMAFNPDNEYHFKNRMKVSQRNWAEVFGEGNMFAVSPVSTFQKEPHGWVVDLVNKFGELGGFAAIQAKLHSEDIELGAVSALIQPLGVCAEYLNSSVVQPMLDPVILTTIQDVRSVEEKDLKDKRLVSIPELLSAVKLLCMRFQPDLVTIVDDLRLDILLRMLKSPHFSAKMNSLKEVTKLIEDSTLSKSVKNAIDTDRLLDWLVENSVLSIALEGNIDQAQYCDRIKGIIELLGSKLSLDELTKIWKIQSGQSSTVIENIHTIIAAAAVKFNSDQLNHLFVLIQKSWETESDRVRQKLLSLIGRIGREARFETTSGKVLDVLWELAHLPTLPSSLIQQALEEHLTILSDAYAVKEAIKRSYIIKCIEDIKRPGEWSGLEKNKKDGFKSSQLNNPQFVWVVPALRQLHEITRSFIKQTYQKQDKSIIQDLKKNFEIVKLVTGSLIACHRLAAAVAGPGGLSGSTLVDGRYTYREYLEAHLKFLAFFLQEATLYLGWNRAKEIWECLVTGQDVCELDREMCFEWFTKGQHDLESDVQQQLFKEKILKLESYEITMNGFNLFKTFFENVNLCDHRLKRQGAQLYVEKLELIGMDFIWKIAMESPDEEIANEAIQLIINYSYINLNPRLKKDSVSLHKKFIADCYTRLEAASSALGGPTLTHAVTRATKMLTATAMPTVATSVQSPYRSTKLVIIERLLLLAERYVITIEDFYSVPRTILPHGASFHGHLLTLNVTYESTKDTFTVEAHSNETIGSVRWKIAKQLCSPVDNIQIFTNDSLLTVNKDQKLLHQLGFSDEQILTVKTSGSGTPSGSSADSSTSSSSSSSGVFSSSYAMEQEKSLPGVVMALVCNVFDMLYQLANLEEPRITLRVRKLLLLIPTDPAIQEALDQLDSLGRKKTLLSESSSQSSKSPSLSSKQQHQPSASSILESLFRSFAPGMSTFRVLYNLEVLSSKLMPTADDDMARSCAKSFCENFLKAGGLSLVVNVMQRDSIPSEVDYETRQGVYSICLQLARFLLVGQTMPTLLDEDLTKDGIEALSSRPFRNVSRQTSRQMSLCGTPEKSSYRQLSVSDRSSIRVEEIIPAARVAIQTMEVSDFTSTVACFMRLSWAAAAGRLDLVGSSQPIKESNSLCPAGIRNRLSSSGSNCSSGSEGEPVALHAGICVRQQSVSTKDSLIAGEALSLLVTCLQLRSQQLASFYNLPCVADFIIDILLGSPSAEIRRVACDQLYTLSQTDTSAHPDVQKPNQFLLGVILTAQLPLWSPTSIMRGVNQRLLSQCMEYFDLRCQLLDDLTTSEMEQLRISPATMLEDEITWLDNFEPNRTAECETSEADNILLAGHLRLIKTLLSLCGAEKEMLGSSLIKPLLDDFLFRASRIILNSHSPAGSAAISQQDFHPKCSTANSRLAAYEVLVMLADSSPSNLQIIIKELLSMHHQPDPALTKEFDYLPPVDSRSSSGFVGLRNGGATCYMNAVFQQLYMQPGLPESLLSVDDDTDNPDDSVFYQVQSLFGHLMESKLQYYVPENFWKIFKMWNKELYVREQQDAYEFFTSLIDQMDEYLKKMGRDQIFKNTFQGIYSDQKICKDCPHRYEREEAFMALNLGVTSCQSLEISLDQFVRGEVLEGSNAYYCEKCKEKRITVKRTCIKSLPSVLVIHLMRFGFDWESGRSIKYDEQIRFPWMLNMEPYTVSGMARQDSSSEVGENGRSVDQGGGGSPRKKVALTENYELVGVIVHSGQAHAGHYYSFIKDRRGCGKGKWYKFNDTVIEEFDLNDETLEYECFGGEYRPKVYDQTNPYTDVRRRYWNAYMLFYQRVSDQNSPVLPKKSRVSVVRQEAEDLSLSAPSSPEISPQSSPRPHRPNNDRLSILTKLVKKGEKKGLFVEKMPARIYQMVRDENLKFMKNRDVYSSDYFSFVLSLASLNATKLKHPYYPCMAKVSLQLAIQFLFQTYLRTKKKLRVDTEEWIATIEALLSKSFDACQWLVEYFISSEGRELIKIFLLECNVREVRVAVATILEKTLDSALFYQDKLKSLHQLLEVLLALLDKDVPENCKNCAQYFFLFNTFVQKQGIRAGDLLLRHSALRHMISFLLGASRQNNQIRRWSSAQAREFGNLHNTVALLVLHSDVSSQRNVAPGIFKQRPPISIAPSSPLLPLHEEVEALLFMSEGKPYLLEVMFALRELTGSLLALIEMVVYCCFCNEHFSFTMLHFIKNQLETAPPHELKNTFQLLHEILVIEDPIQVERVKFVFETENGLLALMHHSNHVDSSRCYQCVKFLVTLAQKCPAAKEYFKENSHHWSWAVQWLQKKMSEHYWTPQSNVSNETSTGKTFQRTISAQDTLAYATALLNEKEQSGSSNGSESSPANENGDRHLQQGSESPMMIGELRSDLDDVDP
compound,measurement,setting,value
O=C(CCl)N1CCN(C(=O)N2CCCCC2)CC1,log2 ratio of Biotin-Ahx-Ub-VS probe labelling,USP19,-0.943
same,log2 ratio of Biotin-Ahx-Ub-VS probe labelling,USP22,-0.465
same,log2 ratio of Biotin-Ahx-Ub-VS probe labelling,USP24,-1.28 (active)
same,log2 ratio of Biotin-Ahx-Ub-VS probe labelling,USP25,-1.09 (active)
same,log2 ratio of Biotin-Ahx-Ub-VS probe labelling,USP28,-1.23 (active)
